# Compound activity from PubChem BioAssay.
# The list is a sample of the results.
# aSyn 5UTR act – Activators working through SNCA 5'UTR binding (MLPCN); 7.1% of 300,000 active; activity score, % (tested at 7.5 µM), hits read low; alpha-synuclein 5'UTR reporter, activators screen; AID 1814; in the data active = activity score below about -60%
# * hit, by the source's call.
SMILES,aSyn 5UTR act
COC(=O)c1sc2nc3c(cc2c1N)C(=O)CC(C)(C)C3,-69.4*
Cc1cc(C)c(NC(=O)NC(=O)c2cccc(F)c2)c(C)n1,-69.1*
NS(=O)(=O)c1ccc(N/C=C\C(=O)c2ccc(F)cc2)cc1,-118.4*
COc1cc(Cn2c(-c3nonc3N)nc3ccccc32)ccc1C,96.2
COc1ccc(N2C(=O)c3ccccc3C2O)cc1 (stereo not given),-78.5*
CCC(C)(C)c1nnc(NC(=O)c2ccc([N+](=O)[O-])cc2)s1,-149.3*
Cc1ccc(OCc2ccc(C(=O)Nc3nc4ccccc4n3Cc3ccccc3)o2)c([N+](=O)[O-])c1,61.1
O=C(C1CCCN1S(=O)(=O)c1cccc2nsnc12)N1CCN(c2ccccc2)CC1 (stereo not given),-62.8*
COc1ccc(C(=O)Nc2cnc3ccccn3c2=O)cc1,-169.2*
O=C(NCC1CC1)c1ccc2c3n(nc2c1)-c1ccc(Cl)cc1CO3,-166.0*
Clc1ccccc1/C=C/c1nc(-c2cccnc2)no1,-194.6*
COc1ccc(/C=N/N=C(\N)c2nonc2N)cc1,-111.0*
N#Cc1c(N)nc(N)nc1Nc1ccc(Br)cc1,-63.9*
N/C(=N\OC(=O)c1cccc(Br)c1)c1ccc(Br)cc1,-95.8*
CCOc1ccccc1N/C=C(\C#N)c1nc2ccccc2n1C,-75.8*
O=C(CSc1nnc(-c2ccc(Cl)cc2)o1)N1CCOCC1,-153.6*
CCOC(=O)c1cc(-c2ccccc2)sc1N,-94.1*
Cc1cccn2c(=O)c(C(=O)NC3CCCCC3)c(O)nc12,-66.5*
O=C(Nc1cccc(Cl)c1)c1ccc(Cn2cc(Cl)cn2)cc1,-69.9*
CCOc1ccc(CCNC(=O)c2nnn(CC(=O)Nc3ccc(C)cc3)c2N)cc1OCC,-71.2*
Nc1ccccc1C(=O)Nc1nccs1,-103.0*
CC(C)=CC(=O)Nc1ccc(Cl)cc1,-90.0*
Cc1cn(CCC(=O)Nc2ccccc2N2CCOCC2)c2ccccc12,-105.9*
C/C(=N\NC(=O)c1ccoc1C)c1ccccc1,-127.4*
Cc1cc(CNC(=O)Cc2c(F)cccc2Cl)nn1C,-71.6*
SMILES,aSyn 5UTR act
CCOC(=O)COn1c(=O)c(-c2cc3ccccc3o2)[n+]([O-])c2ccccc21,-113.9*
CCc1cc2c(N=Nc3c(O)[nH]c4ccccc34)ncnc2s1,-62.1*
CCOc1ccccc1/C=C/C(=O)c1ccc(Cl)cc1,-79.7*
Nc1ccc2c(c1)COc1ccccc1O2,-132.6*
CCN=c1scc(-c2ccc(F)cc2)n1/N=C/c1ccccn1,-73.0*
O=c1cc(-c2ccccc2)[nH]c2cc(Cl)ccc12,104.3
N#Cc1cc(C#N)c(N2CCN(c3ccccn3)CC2)nc1N,-203.7*
Cc1cc(CN(C)C(=O)c2ccc3nc(Cc4ccccc4F)oc3c2)on1,-62.2*
CC(C)c1ccc(Nc2nnc(SCC(=O)Nc3ncc(S(=O)(=O)c4ccc([N+](=O)[O-])cc4)s3)s2)cc1,-66.5*
Cc1nc(Nc2ccncc2)c2oc3ccccc3c2n1,-66.1*
COc1ccc(CC(=O)NCc2ccccc2)cc1,-154.2*
Cc1ccccc1NC(=O)c1cccc2nccnc12,-74.4*
CCOc1cccc2c1OC(c1cc(OC)c(OC)c(OC)c1)N1N=C(c3ccc(C)o3)CC21 (stereo not given),-219.4*
CCCc1ccc(OCc2ccc(C(=O)NN)o2)c(OC)c1,-84.0*
COc1ccccc1/C=C/c1nc2ccccc2c(=O)o1,-106.9*
Clc1ccc(C2=Nc3cc(Cl)ccc3OC2)cc1,-205.7*
Cc1ccc(OCC(=O)Nc2ccc(-c3nc4ncccc4o3)cc2)c(C)c1,-102.1*
COc1ccc(OC)c(C(=O)NC2CC(C)(C)Cc3c2cnn3-c2ccccc2)c1 (stereo not given),67.2
CC1CCc2c(sc3nc(CSc4n[nH]c(N)n4)[nH]c(=O)c23)C1 (stereo not given),-92.3*
Cc1nc(-c2ccccc2)sc1C1(C)CC(c2ccccc2F)=NO1 (stereo not given),-75.6*
CCn1c(=N)n(CC(=O)c2ccc(Cl)c(Cl)c2)c2ccccc21,-186.4*
Cc1csc(NC(=O)c2ccoc2C)n1,-190.7*
Cc1cccc(NC(=S)NNC(=O)c2csc(C)c2)c1,-76.7*
COc1cccc(NC(=O)C(C)SCc2ccccc2)c1 (stereo not given),-62.9*
COc1ccc(C(=O)Nc2nc(-c3cccs3)cs2)cc1,-91.3*
SMILES,aSyn 5UTR act
NS(=O)(=O)c1ccc(Sc2nc3ccccc3s2)c([N+](=O)[O-])c1,66.6
COc1ccc(CNc2ncc(-c3ccc(F)cc3)n2C)c2ccccc12,65.1
c1ccc2nc3c(nc2c1)c1ccccc1n3CCN1CCOCC1,-80.3*
S=C(NCC1CCCO1)Nc1ccc(Cl)cc1 (stereo not given),-72.2*
O=C(NC(C(=O)c1ccccc1)N1CCOCC1)c1ccccc1 (stereo not given),-66.7*
CCCOC(=O)c1ccc(NC(=O)CC(C)(C)C)cc1,-109.0*
CCOC(=O)c1sc(NC(=O)Nc2cccc(Cl)c2)cc1C,-109.5*
COc1ccc2[nH]c(-c3cccc(F)c3)cc(=O)c2c1,62.6
CC(C)(C)c1ccc(C(=O)NC(=S)N2CCOCC2)cc1,-101.9*
CCCCc1nc2cc(C(=O)N3CCCCC3C(=O)OC)ccc2o1 (stereo not given),-98.2*
Cc1cc(NC(=O)c2noc3c2CCCCC3)nn1Cc1ccc(Cl)cc1,-70.7*
Nc1ccc(/C=C/C(=O)c2cccs2)cc1,-134.9*
CC1CCCN(c2ccc(C(=O)NCc3ccccc3)cn2)C1 (stereo not given),-102.6*
CCCc1ccc(OCc2nc(-c3ccc(NC(=O)c4ccco4)cc3)no2)cc1,-119.2*
O=C(c1ccccc1)N1CCN2C(=O)c3ccccc3C12c1ccc(Cl)cc1 (stereo not given),-72.4*
Cc1nn(-c2ccc(N3CCCCC3)nn2)c(C)c1CCC(=O)Nc1ccc(F)c(F)c1,-65.6*
COCCn1c(C)cc(C(=O)COC(=O)c2cc3c(s2)CCC3)c1C,-78.4*
Cc1csc2ncc(C(=O)Nc3cccc(C(F)(F)F)c3)c(=O)n12,-127.9*
CC(C)(C)NC(=S)NCCc1ccccc1,-192.5*
CCOC(=O)N1CCN(c2nc(-c3ccc(OC)cc3)no2)CC1,-88.2*
OCC1CCCN(C(=S)Nc2ccc(Oc3ccccc3)cc2)C1 (stereo not given),-135.2*
CN1CCc2c(sc3c2C(=O)NC(c2cccs2)N3)C1 (stereo not given),-102.8*
Fc1cccc(Cl)c1CSc1ccc(-c2cccnc2)nn1,-79.5*
Cc1ccc(S(=O)(=O)Nc2ccc(NC(=O)Nc3ccc(F)cc3F)cc2)cc1,78.5
CC1CCC(NC(=O)c2ccc(NC(=O)CC3SC(N4CCCC4)=NC3=O)cc2)CC1 (stereo not given),-129.4*
SMILES,aSyn 5UTR act
COc1cccc(NC(=O)Nc2nc(SC(C)(C)C)ns2)c1,-130.1*
Brc1ccccc1/C=N/Nc1ccccn1,-130.8*
O=C(Nc1nc(-c2ccc(Cl)cc2)cs1)C1=COCCO1,-109.0*
CC(=O)Nc1c(C(=O)Nc2ccc3c(c2)OCO3)oc2ccccc12,-87.6*
Cc1nc2ccc(-c3nc4ccccc4[nH]3)cc2[nH]1,-120.3*
COc1ccc(NC(=S)Nc2ccc3nsnc3c2)cc1,-207.1*
Cc1ccc(NC(=S)NC2CCCCC2)cc1S(=O)(=O)N(C)C,-64.6*
COc1ccc(/C=C2\SC(=O)N(CCNC(=O)C3CC4C=CC3C4)C2=O)cc1 (stereo not given),-194.3*
O=C(Cc1ccccc1[N+](=O)[O-])NCc1ccc(Cl)cc1Cl,-142.2*
COc1cc2c(cc1NC(=O)C(C)OC(=O)c1ccc(S(=O)(=O)Nc3ccccc3Cl)cc1)oc1ccccc12 (stereo not given),-115.5*
Nc1ccc(Br)cc1-c1nc2ccccc2[nH]c1=O,-102.0*
O=C(Nc1ccc(N2CCCC2)cc1)c1ccc2ccccc2c1,-143.1*
O=C(Nc1ccc(OC(F)(F)F)cc1)Nc1cccnc1,-110.3*
c1ccc(Sc2cnc3ccccc3n2)cc1,-168.6*
